Test results published in PubChem BioAssay (NCI).
This is part of a sample that, as a whole, favours compounds with a hit. Of some 79,000 tested, about 15% had one in any assay. Activity calls are given as the source filed them. Cut-off read from the data, not from the text of the source: active = growth inhibition above about 70%; inactive = the rest. Where a SMILES comes first, the peptide text is derived from it. The star is where a group is joined. OSu = O=C1CCC(=O)N1O*; OBn = c1ccc(CO*)cc1; Bn = c1ccc(C*)cc1

Key:
[1] = NCI Yeast Anticancer Drug Screen. Data for the rad50 strain (AID 155);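 note: 0% = growth of vehicle-only cultures of the same strain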; conditions: S. cerevisiae rad50 strain growth inhibition, active compounds read high
Method in brief: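 Compounds were tested on a yeast strain with an engineered DNA damage repair alteration; the reported value is growth inhibition normalised to vehicle treatment.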

[2] = NCI Yeast Anticancer Drug Screen. Data for the mec2-1 strain (AID 157); conditions: S. cerevisiae mec2-1 strain, active compounds read high
Method in brief: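 Vehicle-treated cultures served as reference for growth inhibition of compound-exposed mec2-1 yeast.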

[3] = NCI Yeast Anticancer Drug Screen. Data for the sgs1 mgt1 strain (AID 161);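 note: 0% = growth of cultures given vehicle only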; conditions: S. cerevisiae sgs1 mgt1 strain, active compounds read high
Method in brief: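 Inhibition of yeast growth, normalised to vehicle-treated controls, is reported for a strain bearing genetic alterations in DNA damage repair.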

[4] = NCI Yeast Anticancer Drug Screen. Data for the cln2 rad14 strain (AID 165);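 note: 0% = growth equal to vehicle treated cultures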; conditions: S. cerevisiae cln2 rad14 strain, active compounds read high
Method in brief: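 Each compound was tested on cln2 rad14 yeast. Inhibition of growth was calculated against vehicle-exposed controls.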

[5] = NCI Yeast Anticancer Drug Screen. Data for the bub3 strain (AID 167); conditions: S. cerevisiae bub3 mutant strain, active compounds read high
Method in brief: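 Growth of a checkpoint-deficient yeast mutant is measured after compound exposure. Values represent inhibition relative to vehicle.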

[6] = NCI Yeast Anticancer Drug Screen. Data for the mlh1 rad18 strain (AID 175); conditions: S. cerevisiae mlh1 rad18 strain growth inhibition, active compounds read high
Method in brief: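 Vehicle-treated cultures served as the reference for growth inhibition in a yeast strain carrying DNA damage repair alterations exposed to each compound.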

[7] = at 5.0 µM (retest, dose inferred, filed as 0.5)
[8] = at 50.0 µM (retest, dose inferred, filed as 5.0)

Measured: growth inhibition

C=C1C(=O)OC(CCCCCCCCCCCCC)C1C(=O)O (stereo not given)
active: [1]; [8] 89% | [1]; at 50.0 µM 84% | [2]; [7] 93% | [2]; [8] 89% | [2]; at 50.0 µM 89.5% | [3]; [7] 71% | [3]; [8] 84% | [3]; at 50.0 µM 76.3% | [4]; [8] 85% | [4]; at 50.0 µM 85% | [5]; [7] 86% | [5]; [8] 90% | [5]; at 50.0 µM 86.5% | [6]; [7] 86% | [6]; [8] 89% | [6]; at 50.0 µM 80.8%
inactive: [1]; [7] 69% | [4]; [7] 63%

N#CNc1nc(N)c(-c2ccc(Cl)cc2)c(C(=O)Nc2ccc(Cl)c(Cl)c2)n1
inactive: [1]; [7] -1% | [1]; [8] 1% | [1]; at 50.0 µM -5.15% | [2]; [7] -3% | [2]; [8] -2% | [2]; at 50.0 µM 14% | [3]; [7] -2% | [3]; [8] 4% | [3]; at 50.0 µM -8% | [4]; [7] -4% | [4]; [8] 1% | [4]; at 50.0 µM -6.6% | [5]; [7] -2% | [5]; [8] 1% | [5]; at 50.0 µM 4.2% | [6]; [7] -1% | [6]; [8] -2% | [6]; at 50.0 µM -22.4%

CC(C)(Cl)C(Cl)CC/C(CBr)=C(\Cl)CCl (stereo not given)
inactive: [1]; [7] 28% | [2]; [7] 19% | [3]; [7] 14% | [4]; [7] 26% | [5]; [7] 27% | [6]; [7] 21% | [6]; at 50.0 µM 1.35%
active: [1]; [8] 98% | [1]; at 50.0 µM 86.7% | [2]; [8] 98% | [2]; at 50.0 µM 89.9% | [3]; [8] 100% | [3]; at 50.0 µM 91.5% | [4]; [8] 98% | [4]; at 50.0 µM 88.2% | [5]; [8] 100% | [5]; at 50.0 µM 88.2% | [6]; [8] 98%

CS(=O)(=O)OC1C(O)C(n2cnc3c(N)ncnc32)C(O)C(OS(C)(=O)=O)C1OS(C)(=O)=O (stereo not given)
inactive: [1]; [7] 0% | [1]; [8] -2% | [1]; at 50.0 µM 0.05% | [2]; [7] 1% | [2]; [8] -3% | [2]; at 50.0 µM 57.5% | [3]; [7] -2% | [3]; [8] -1% | [3]; at 50.0 µM 3.8% | [4]; [7] -1% | [4]; [8] 0% | [4]; at 50.0 µM -7.9% | [5]; [7] -1% | [5]; [8] -2% | [5]; at 50.0 µM 40% | [6]; [7] -1% | [6]; [8] -1% | [6]; at 50.0 µM 18.4%

CCCCCCCCCCCCCCCCOCC(Cl)COP(=O)(O)OP(=O)(O)OCC1OC(n2cc(C)c(=O)[nH]c2=O)CC1O (stereo not given)
active: [1]; [8] 99% | [1]; at 50.0 µM 86% | [2]; [8] 94% | [3]; [7] 90% | [3]; [8] 99% | [3]; at 50.0 µM 93% | [4]; [8] 85% | [5]; [8] 97% | [5]; at 50.0 µM 79.5% | [6]; [8] 97% | [6]; at 50.0 µM 84.7%
inactive: [1]; [7] 27% | [2]; [7] 30% | [2]; at 50.0 µM 59.6% | [4]; [7] 22% | [4]; at 50.0 µM 63.1% | [5]; [7] 50% | [6]; [7] 67%

Cc1ccc(S(=O)(=O)NNC2Oc3cc4c(cc3C(c3ccccc3O)C2C)OCO4)cc1 (stereo not given)
inactive: [1]; [7] -12% | [2]; [7] -3% | [3]; [7] -2% | [4]; [7] 19% | [5]; [7] -11% | [6]; [7] 22%
active: [1]; [8] 98% | [1]; at 50.0 µM 97.4% | [2]; [8] 98% | [2]; at 50.0 µM 95.7% | [3]; [8] 98% | [3]; at 50.0 µM 95.7% | [4]; [8] 97% | [4]; at 50.0 µM 97% | [5]; [8] 98% | [5]; at 50.0 µM 96.2% | [6]; [8] 97% | [6]; at 50.0 µM 96.2%

CC(C)CC(NC(=O)C(N)CCC(=O)OCc1ccccc1)C(=O)NC(COCc1ccccc1)C(=O)NC(Cc1ccccc1)C(=O)ON1C(=O)CCC1=O (stereo not given) (H-E(OBn)LS(Bn)F-OSu; configuration not given here)
inactive: [1]; [7] 54% | [1]; [8] 66% | [2]; [7] 48% | [3]; [7] 48% | [4]; [7] 41% | [5]; [7] 42% | [6]; [7] 60%
active: [1]; at 50.0 µM 81.7% | [2]; [8] 74% | [2]; at 50.0 µM 84.6% | [3]; [8] 81% | [3]; at 50.0 µM 83.1% | [4]; [8] 71% | [4]; at 50.0 µM 86.7% | [5]; [8] 81% | [5]; at 50.0 µM 80.8% | [6]; [8] 79% | [6]; at 50.0 µM 79%

O=C1OCC/C1=C1/CCOC1
active: [1]; [7] 73% | [1]; [8] 97% | [1]; at 50.0 µM 99.2% | [2]; [8] 98% | [2]; at 50.0 µM 99.3% | [3]; [7] 82% | [3]; [8] 98% | [4]; [8] 97% | [4]; at 50.0 µM 98.8% | [5]; [8] 97% | [5]; at 50.0 µM 99.2% | [6]; [7] 78% | [6]; [8] 97% | [6]; at 50.0 µM 99.5%
inactive: [2]; [7] 65% | [3]; at 50.0 µM 50.3% | [4]; [7] 51% | [5]; [7] 61%

O=C(Nc1ccc([N+](=O)[O-])cc1[N+](=O)[O-])C(=O)C(C(=O)c1ccc(Cl)c(Cl)c1)C1OC(=O)c2ccccc21 (stereo not given)
active: [4]; at 50.0 µM 72.3%
inactive: [1]; [7] 27% | [1]; [8] 27% | [1]; at 50.0 µM 67% | [2]; [7] 25% | [2]; [8] 25% | [2]; at 50.0 µM 40.9% | [3]; [7] 22% | [3]; [8] 22% | [3]; at 50.0 µM 61.8% | [4]; [7] 30% | [4]; [8] 30% | [5]; [7] 31% | [5]; [8] 31% | [5]; at 50.0 µM 53.5% | [6]; [7] 16% | [6]; [8] 16% | [6]; at 50.0 µM 39.6%

O=C(CCCCCCCCCCc1ccccc1)c1ccc(Cl)cc1
active: [1]; [8] 76% | [1]; at 50.0 µM 83.7% | [2]; [8] 79% | [3]; [8] 89% | [3]; at 50.0 µM 93.7% | [4]; at 50.0 µM 70.8% | [5]; [8] 72% | [5]; at 50.0 µM 94.8% | [6]; [8] 80% | [6]; at 50.0 µM 70.6%
inactive: [1]; [7] 7% | [2]; [7] 5% | [2]; at 50.0 µM 42.6% | [3]; [7] 17% | [4]; [7] 15% | [4]; [8] 61% | [5]; [7] 13% | [6]; [7] 16%
